Screen size: about 390,000 compounds; about 760 (0.19%) were called active. Another 3% or so got no clear call; they are omitted. Calls come from the whole dose curve; as a rule, active = well fitted inhibition curve with a large enough effect; inconclusive = small, poorly fitted or top-dose-only effect; inactive = flat fitted curve, though single readings scatter. For the sample, actives were picked, then their nearest neighbours and some compounds at random.
Assay: qHTS for Inhibitors of Vif-A3F Interactions: qHTS; note: nearly all actives have a fitted effect of over 65% in size; for activity, negative = active: % of control where 0% means no effect
Settings: HeLa A3F-eYFP + Vif (tagged APOBEC3F with the HIV-1 protein that degrades it), YFP fluorescence increase; series mostly up to 46.1 µM; activity, negative = active: at the top concentration
Text: The recent discovery and characterization of host restriction factors, which provide a potent defense to invading retroviruses, has provided new targets for antiviral drug development. APOBEC3G (A3G) and APOBEC3F (A3F) are potent cytidine deaminases that block HIV-1 replication; HIV-1 expresses the Vif protein, which counteracts A3G and A3F by binding to them and inducing their proteasomal degradation. The Vif-A3G and Vif-A3F interactions provide two potential targets for development of small molecules which can interfere with the ability of Vif to degrade A3G or A3F. […] To identify inhibitors that can interfere with Vif mediated degradation of A3G and A3F, we have developed Hela cell lines that stably express A3G or A3F tagged with eYFP at the C-terminal end (A3G-eYFP or A3F-eYFP, respectively) and Vif. In the absence of an inhibitor, Vif induces degradation of A3G-eYFP and A3F-eYFP, and the cells are not fluorescent. In the presence of an inhibitor, it is expected that Vif will be unable to degrade A3G-eYFP and/or A3F-eYFP, resulting in an increase in yellow fluorescence. In this assays Vif A3F was screened against the Molecular Library Small Molecule Repository (MLSMR). NIH Chemical Genomics Center [NCGC] NIH Molecular Libraries Probe Centers Network [MLPCN] MLPCN Grant: MH093245 Assay Submitter (PI): Vinay Pathak, National Cancer Institute
5 uL of 700 cells/well of A3F-YFP cells are dispensed into black, clear bottom plates. The plates are incubated overnight at 37 deg C. 23 nL of compounds are added by pintool. The plates are incubated overnight at 37 deg C and then read on the TTP Acumen (Ex 488/ Em 500-530).
Potency is the fitted concentration of half-maximal effect.

Potency, active:
NNC(=O)c1oc2nc(-c3ccccc3)cc(-c3ccco3)c2c1N 11.2 µM
CCCCn1c(N)c(N(CCC(C)C)C(=O)c2ccc([N+](=O)[O-])o2)c(=O)[nH]c1=O 10 µM
COC(=O)c1cnc(Nc2cc(C)ccc2OC)c2ccccc12 31.6 µM
Cc1cc(C)nc(-n2nc(C)cc2NC(=O)c2ccc(F)cc2F)n1 12.6 µM
Cc1cc(C)c(/C=C2\C(=O)Nc3ccccc32)[nH]1 12.6 µM
CCN(CC)C(=O)CSC(Nc1cccc(F)c1)=C(C#N)C#N 10 µM

activity, negative = active, inactive:
O=C(CSc1oc(-c2ccco2)nc1S(=O)(=O)c1ccccc1)c1ccc(Cl)cc1 1.03%
COc1cccc(CNC(=O)c2cc(=O)[nH]c3ccc(S(=O)(=O)N4CCCCC4)cc23)c1 1.76%
COc1ccc(C)cc1N(CC(=O)N1CCC(C)CC1)S(=O)(=O)c1ccc(C)cc1 -3.25%
CCCN1CCN(CCCNC(=O)Cn2nc(CC)n3c(cc4occc43)c2=O)CC1 2.13%
Cc1ccc(NC(=O)CSc2nc3c([nH]c4ccccc43)c(=O)n2-c2ccccc2)c(C)c1 -29.3%
CCC1CN(S(=O)(=O)c2cc(-c3cc(C)no3)ccc2C)c2cc(C)ccc2O1 (stereo not given) -2.18%
CCOC(=O)c1nnn(CC(=O)Nc2cccc(F)c2)c1C(=O)OCC 3.56%
COc1ccc(-c2nc3sc(CCNC(=O)C(C)(C)C)c(C)n3n2)cc1 5.15%
N#Cc1nc(/C=C/c2ccc(F)cc2)oc1NCc1ccc(F)cc1 3.52%
COc1ccc(-n2c(=O)c3sc4ccccc4c3n(CC(=O)Nc3cccc(C)c3)c2=O)cc1 -15.1%
Cc1nn(CC(=O)N2CCN(c3cccc(C(F)(F)F)c3)CC2)c(=O)c2cc3sccc3n12 5.84%
Cn1c(COc2ccccc2C(C)(C)C)nc2ccccc21 -7.42%
O=C(Nc1ccc(S(=O)(=O)N2CCC(c3nc4ccccc4s3)CC2)cc1)c1ccccc1F -10.8%
O=C(CCS(=O)(=O)c1ccccc1)N(Cc1cccnc1)c1nc2c(F)cccc2s1 -3.73%
CCOC(=O)c1cccc(NC(=O)c2cc(S(=O)(=O)N3CCCC(C)C3)cn2C)c1 (stereo not given) -5.21%
CCN1CCN(CCCNC(=O)c2cnn(-c3ccc(C)cc3C)c2C2CCN(C(=O)OC(C)(C)C)CC2)CC1 1.14%
Cc1ccccc1Cn1nc(C)c(NC(=O)c2cc(-c3ccc(F)cc3)on2)c1C -13.4%
CCOC(=O)CCCNC(=O)CN1C(=O)NC(CCc2ccccc2)C1=O (stereo not given) -1.81%
O=C(Cn1nc(C(F)(F)F)c2c1CCCC2)Nc1ccc(Cl)cc1 -21.5%
CCCN(CCC)CCCNC(=O)Cn1ncc2c3ccccc3n(Cc3ccccc3)c2c1=O -14.4%
CCCOc1ccc(-c2cccc(NS(=O)(=O)c3ccccc3)c2)nn1 1.12%
CCOc1ccccc1NC(=O)Cn1nnc(C(=O)Nc2ccc(C)c(C)c2)c1N -8.19%
COc1ccc(NC(=O)c2cnc(Nc3ccc(C)c(Cl)c3)c3ccccc23)cc1OC 1.11%
NS(=O)(=O)c1ccc(NC(=O)COc2ccc(S(=O)(=O)NC3CCCCC3)cc2)cc1 2.92%
Cc1cc(NC(=O)CN2C(=O)NC(CCc3ccccc3)C2=O)no1 (stereo not given) -0.801%
COc1cc(NS(=O)(=O)c2cccs2)cc(OC)c1 -5.81%
O=C(COc1ccccc1F)Nc1ccc(C(=O)OCc2cc(=O)n3nc(C4CC4)sc3n2)cc1 -0.892%
CCOC(=O)c1c(N)n(-c2cccc(C)c2C)c2nc3ccccc3nc12 3.14%
CCOC(=O)C(Cc1ccccc1)NC(=O)CCc1c(C)nc2c(c(C)nn2-c2ccc(C)c(C)c2)c1C (stereo not given) -9.62%
CCN(Cc1ccccc1)C(=O)c1cn(-c2cccc(OC)c2)c(=O)c2ccccc12 5.04%
CCOC(=O)c1cc(-c2ccccc2)n(CCC(=O)Nc2ccccc2CC)c1C 1.54%
Cc1ccc(CSCC(=O)N(C)CC(=O)Nc2cccc(F)c2)cc1 7.18%
Cc1[nH]c2ccccc2c1C(c1ccccc1)c1cccs1 (stereo not given) 1.42%
COc1ccc(/C=C/c2nc(C#N)c(NCc3ccc(F)cc3)o2)cc1OC -0.36%
O=C1CCCc2cc(S(=O)(=O)N3CCCC(C(=O)NCc4ccccc4)C3)ccc2N1 (stereo not given) -3.24%
CCN(CCCNC(=O)CSc1cc(=O)n(C)c2cc(Cl)ccc12)c1cccc(C)c1 -6.36%
Cc1cc(C)cc(NC(c2nnc(-c3cccc(F)c3)o2)c2ccc(F)cc2Cl)c1 (stereo not given) -7.91%
CC1Cn2c(nnc2-c2cccs2)S1 (stereo not given) -0.767%
CC1=C(c2ccc(Cl)cc2)S(=O)(=O)N=C1N1CCN(c2cc(C)ccc2C)CC1 -2.17%
Cc1cccn2c(=O)c(C(=O)NC(C)c3ccccc3)cnc12 (stereo not given) -2.37%
Cc1oc2ncnc(N3CCCCC3)c2c1C(=O)N1CCN(c2cccc(Cl)c2)CC1 1.49%
COc1ccc(C2CC(c3cccs3)=Nc3ccccc3S2)cc1OC (stereo not given) -5.58%
COc1ccc(NC(=O)CSc2nccn2Cc2ccc3c(c2)OCO3)cc1 0.0796%
CCOc1ccc(CNC(=O)C2CCCN(S(=O)(=O)N(CC)c3ccc(OCC)cc3)C2)cc1 (stereo not given) 0.581%
